hcDAF12 agonist: H. contortus DAF-12 activation, primary screen; HEK293 hcDAF-12 lit1-tk-luc reporter, luminescence; 0% DMSO, 100% Δ7-dafachronic acid; activation, % at 6.8 µM; 1.4% of 370,000 active;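 active = activation above the mean of all tested compounds plus 3 SD, cut at about 5.5% in these data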;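 also: 100% = response to 3 µM Δ7-dafachronic acid high control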
hgDAF12 agonist: activates the H. glycines DAF-12 receptor ligand-binding domain | HEK293 GAL4-hgDAF12 UAS-luciferase reporter, agonist luminescence; normalized to butyrate control | activation, % at 6.8 µM | 1.8% of 370,000 active | AID 687014;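 active = activation above a cutoff set at the mean of all screened compounds plus 3 SD, cut at about 10% in these data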;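 also: 0% = DMSO wells and 100% = sodium butyrate wells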
DAX1 inh-1: inhibitors of human orphan nuclear receptor DAX1 (NR0B1) | AID 504766 | 0.99% of 340,000 active | P51843 | HEK293 Gal4-DAX1 luciferase reporter, luminescence | inhibition, % at 6.75 µM;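 active = inhibition above the mean over all tested compounds plus 3 SD, cut at about 4.2% in these data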;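 also: 0% = DAX1-transfected cells with DMSO and 100% = empty-vector control cells with DMSO; inhibition shows as a rise in luminescence from relieved DAX1 repression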
Target sequence (P51843 207-470 limits assumed): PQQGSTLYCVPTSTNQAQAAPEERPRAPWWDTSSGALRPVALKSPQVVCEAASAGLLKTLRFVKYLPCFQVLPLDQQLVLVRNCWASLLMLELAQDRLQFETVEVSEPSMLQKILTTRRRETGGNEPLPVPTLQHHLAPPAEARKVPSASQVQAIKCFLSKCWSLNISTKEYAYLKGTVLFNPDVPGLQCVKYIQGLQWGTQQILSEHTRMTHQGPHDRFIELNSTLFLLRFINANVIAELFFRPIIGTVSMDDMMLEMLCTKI
ssDAF12 agonist: activators of S. stercoralis DAF-12 nuclear receptor; HEK293 ssDAF-12/GRIP1 lit1-tk-luc reporter, luminescence; % of 3 µM dafachronic acid response; activation, % at 6.8 µM; 1% of 370,000 active; AID 652126;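 active = activation above the mean over all tested compounds plus 3 SD, cut at about 0.9% in these data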;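 also: 0% = DMSO-only wells and 100% = 3 µM delta7-dafachronic acid wells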
DAX1 inh-2: inhibitors of DAX1 repression of SF-1 activated StAR promoter. inhibition, % at 6.8 µM. HEK293T StAR-luciferase reporter, SF-1/DAX-1 repression relief. 1.1% of 370,000 active;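 active = inhibition above the mean over all tested compounds plus 3 SD, cut at about 3.6% in these data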;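 also: 0% = DAX-1 cells with DMSO and 100% = cells lacking DAX-1 with DMSO; higher inhibition means more luminescence from relief of DAX-1 repression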
LXR ag: LXR-beta agonism as hcDAF-12 counter-screen; shares compounds with hcDAF12 agonist; HEK293 Gal4-LXR tk-luc reporter, luminescence, 24 h; normalized: DMSO 0%, positive control 100%; activation, % at 6.8 µM; 3,400 tested, under 10 active; AID 743027;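 active = mean percent activation of the reporter above a cutoff set as the average over tested compounds plus their standard deviation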
hcDAF12 conf: confirmation of H. contortus DAF-12 agonists; AID 743032; activation, % at 6.8 µM; shares compounds with hcDAF12 agonist; HEK293 hcDAF-12 lit1-tk-luc reporter, luminescence; % of Δ7-dafachronic acid response; 61% of 3,400 active;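 active = mean activation across triplicate tests above the threshold derived from the earlier primary screen, cut at about 5.5% in these data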;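 also: 0% = DMSO only wells and 100% = 3 µM Δ7-dafachronic acid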
Starred values were filed as active, the others as inactive; · = no result shown. Most compounds without a hit are left out; they make up all but 4.1% or so of the library.

SMILES	hcDAF12 agonist	hgDAF12 agonist	DAX1 inh-1	ssDAF12 agonist	DAX1 inh-2	LXR ag	hcDAF12 conf
Cc1noc(C)c1COc1cccc(C(=O)NCc2cccc(Cl)c2)c1	-1.6	-3.6	-0.4	-1.4	-1.1	·	·
N/C(=N\OC(=O)c1cccc2ccccc12)c1ccncc1	7.5*	3.7	3.0	2.3*	-0.1	0.2	4.2
Nc1nn(-c2ccccc2)c(N)c1N=Nc1ccccc1F	10.4*	17.7*	-1.9	2.1*	2.8	1.9	8.8*
O=S1(=O)c2ccc(N3CCN(Cc4ccccc4F)CC3)cc2Oc2ccccc2CN1Cc1cn(Cc2cccc(F)c2)nn1	-0.9	-1.9	·	-1.5	-0.7	·	·
Cn1ccnc1SCC(=O)c1c[nH]c2ccccc12	9.3*	9.9	2.4	3.8*	2.5	1.0	7.4*
CC(=O)Nc1ccc(-c2csc(NC(=O)CCNC(=O)c3ccco3)n2)cc1	0.1	-0.7	0.6	-1.3	-1.2	·	·
Cn1c(=O)c(C(=O)CN2CCCc3ccccc32)c(N)n(Cc2ccccc2)c1=O	3.1	0.1	-0.3	0.4	0.2	·	·
Cc1ccc(-c2nc(NCCN3CCOCC3)c3ccccc3n2)cc1	6.8*	10.9*	1.5	-0.2	2.4	-0.3	6.4*
O=C(NNc1nc2ccccc2o1)c1ccccc1	8.2*	10.6*	·	0.1	2.1	0.7	4.2
COC(=O)N1CCCC1c1cccc2[nH]cc(C)c12 (stereo unspecified)	-0.7	0.7	·	-1.2	1.1	·	·
Cn1c(Cc2cccs2)nnc1SCC(=O)Nc1ccc2c(c1)OCCO2	-0.7	1.6	·	-0.8	-0.5	·	·
O=C(NCc1ccccc1)C(c1cc2ccccc2o1)n1c(=O)c(-c2ccco2)nc2ccccc21 (stereo unspecified)	9.6*	10.6*	·	2.5*	3.9*	1.0	11.4*
CN(C)C(=O)c1c(NC(=O)c2ccco2)sc2c1CCCCC2	-1.8	1.3	0.1	-1.4	0.1	·	·
CCOc1cc2c3c(c1)C1(C(=O)N3C(C)(C)CC2C)C(C#N)=C(N)N2C(=C1C#N)Nc1ccccc12 (stereo unspecified)	7.2*	0.6	-1.3	-0.9	-0.5	-0.3	-0.6
COc1cccc(NC(=O)COC(=O)c2nc3nccc(C)n3n2)c1	-1.2	2.6	1.2	-1.5	-0.3	·	·
COc1cccc(-c2ccc(SCC(=O)NCCc3ccccc3)nn2)c1	4.5	3.1	-0.7	-1.3	-2.6	·	·
O=C(CSc1nnc(-c2ccccc2O)o1)N1CCOCC1	11.4*	5.9	1.6	0.8	1.5	0.4	2.1
COc1cc(OC)cc(-c2nc3cc(C)ccc3o2)c1	17.3*	10.1	2.2	2.3*	3.8*	0.8	12.6*
COc1ccc(-n2ncc3c(N4CCCCC4)ncnc32)cc1	·	·	-4.6	·	·	·	·
Cc1cc(C)cc(N(CC(=O)NC2CCC(C)CC2)S(=O)(=O)c2ccc(Cl)s2)c1 (stereo unspecified)	-1.8	5.6	·	-0.2	0.4	·	·
O=C(Nc1ccc2c(c1)OCO2)c1cnccn1	0.8	7.2	2.9	-0.9	1.8	·	·
O=C(COC(=O)c1cccc(S(=O)(=O)N2CCc3ccccc32)c1)Nc1ncc(Cl)cc1Cl	6.8*	-0.1	-1.2	-0.6	0.5	-0.2	3.0
Clc1ccc(-c2cnn3c(-c4ccncc4)ccnc23)cc1	7.2*	13.1*	3.6	-0.1	3.1	1.5	8.4*
CSc1nsc(NN)n1	7.7*	10.6*	2.2	0.1	1.3	-0.1	5.4
N#CCCN(C(=O)CSc1n[nH]c(=O)[nH]c1=O)c1ccccc1	-0.8	0.6	-1.1	-0.8	-1.6	·	·
SMILES	hcDAF12 agonist	hgDAF12 agonist	DAX1 inh-1	ssDAF12 agonist	DAX1 inh-2	LXR ag	hcDAF12 conf
COc1ccc(O)c(-c2cc(-c3ccc(F)cc3)n[nH]2)c1	7.6*	8.9	2.1	1.0*	1.2	1.1	6.3*
CC1(c2ccccc2Cl)NC(=O)N(CC(=O)Nc2cccnc2Cl)C1=O (stereo unspecified)	-0.6	0.4	-0.9	-1.4	2.5	·	·
Cc1cnc(NC(=O)CSc2nnc(-c3ccccc3)o2)s1	8.4*	6.7	6.4*	0.0	3.3	0.7	4.5
O=C(O)c1ccc(Cn2cnc3c(=O)[nH]cnc32)cc1	10.2*	0.9	1.2	1.2*	0.7	-0.3	-1.2
COc1cccc(-c2nc(-c3ccccc3)no2)c1	9.4*	18.7*	3.6	2.0*	3.8*	1.7	14.9*
Cc1cc2nc(-c3ccc(SCC(=O)Nc4nccs4)nc3)[nH]c2cc1C	4.1	3.8	-1.0	-0.2	1.3	·	·
O=C(NCc1ccccc1)C1COc2ccccc2O1 (stereo unspecified)	3.5	1.2	-1.1	-0.6	1.2	·	·
CCCC1CCC2(CCC(=O)N2CCC#N)CC1 (stereo unspecified)	1.7	-2.5	·	-0.7	-1.1	·	·
c1ccc(-c2cc(-c3cc(-c4ccccc4)on3)no2)cc1	-0.2	1.2	0.9	-1.3	0.5	·	·
Cc1nc2cc(C(=O)N3CCN(C(=O)C(C)(C)C)CC3)ccc2n1C1CCCC1	-2.6	-0.8	·	-1.4	0.2	·	·
Cn1nc(-c2ccc(Cl)cc2)c2cc(C(=O)NCCN3CCOCC3)sc21	7.3*	5.0	7.5*	0.1	0.6	0.1	5.1
C=CCN1C(=O)[C@@H](CC(=O)N2CCC(c3ccccc3)CC2)[C@]2(C(=O)OCC)CCCCC/C=C/12	-2.4	-3.0	·	-1.2	-0.4	·	·
COc1ccc(Cl)cc1C(=O)Nc1ccc2c(c1)OCO2	7.3*	8.2	1.1	1.5*	2.9	0.5	10.2*
CCCS(=O)(=O)n1nc(-c2ccccc2)cc1N	9.9*	0.8	-0.4	-1.3	0.8	-0.1	2.0
Cc1cc(N)n(-c2nc3ccccc3s2)n1	7.8*	11.4*	5.2*	1.9*	3.6*	1.2	9.6*
COC(=O)[C@H](C)NC(=O)[C@@H]1CC=C[C@@H]2CCN(CCc3ccccc3)C(=O)[C@@H]21	0.8	-0.3	·	-1.2	·	·	·
CCOc1ccc(-c2nc(CCl)cs2)cc1	9.1*	12.7*	2.5	-1.1	2.1	0.5	2.8
Cc1cccc(NC(=O)Nc2cnccn2)c1	-2.2	-2.3	-0.5	-0.9	0.1	·	·
COc1ccc(/C=N/NC(=O)c2nnn(-c3nonc3N)c2C)cc1OC	-1.2	-1.4	2.4	-1.5	-0.5	·	·
COc1ccc(OC)c(NC(=O)c2cc3ccccc3cc2OC)c1	-1.0	1.3	-1.7	-1.2	-0.5	·	·
CN1CC(=O)N2[C@@H](C[C@]3(c4c[nH]c5ccccc45)c4ccccc4N(S(=O)(=O)c4ccccc4)[C@H]23)C1=O	6.6*	-0.6	·	0.0	·	-0.1	3.9
COc1cccc(/C=C2/SC(=S)N(CC(=O)NNC(=O)c3ccccc3OC)C2=O)c1	8.5*	2.0	0.1	0.3	0.2	-0.1	5.1

Bioassay records deposited in PubChem BioAssay by The Scripps Research Institute Molecular Screening Center.
